# Where “and” joins values, the source holds several entries; their conditions need not be identical. Equal values may be shown once. Records with an inconclusive call do not appear. Entries that show only a call come without a potency. Unmarked numbers belong to inactive results. Calls of active or inactive are those of the source. The call rests on the fitted dose curve; in most records, active means well fitted curve in the direction sought with a large enough effect; inconclusive means small, poorly fitted or top-dose-only effect, or another doubt; inactive means no such curve, though single readings can be large; an effect the other way counts as inactive or inconclusive. Where a SMILES comes first, the peptide text is derived from it. Bridges are numbered along the chain shown (N, C = ends). [ ]: non-standard residue; d: D form. NMeY = CN[CH](Cc1ccc(O)cc1)C(=O)O
# Columns and labels:
# [1] = Primary qHTS for inhibitors of nuclear receptor binding SET domain protein 2 (NSD2) in an isogenic RCH-ACV NSD2 p.E1099K mutant (9B) (AID 1645876)
# [2] = Primary qHTS for inhibitors of nuclear receptor binding SET domain protein 2 (NSD2) in an RCH-ACV wild type WT cells (2C) (AID 1645877)
# Further: nearly all actives have a fitted effect of over 70% in size.
# Potency means the concentration at half of the fitted maximal effect.
structure (smiles),measurement,setting,value
CC1CCC2C(C(=O)O)=COC(O[C@@H]3O[C@H](CO)[C@@H](O)[C@H](O)[C@H]3O)C12 (stereo partly specified),Potency,[1],inactive
same,Potency,[2],inactive
C=C[C@H]1[C@H](O[C@@H]2O[C@H](CO)[C@@H](O)[C@H](O)[C@H]2O)OC=C(C(=O)OC)[C@H]1CC(=O)O,Potency,[1],inactive
same,Potency,[2],inactive
CN(C)CCCCC(=O)Nc1ccc(NC(=S)NC(=O)c2ccc(C(C)(C)C)cc2)cc1,Potency,[1],1.83 µM (active)
same,Potency,[2],2300 nM (active)
COCC1OC(OC(C)(C)C2CCC3(C)C=C(C4CCC5C4(C)CC(O)C4OC(C(C)(C)OC6OC(CO)C(O)C(O)C6NC(C)=O)CCC45C)CCC3O2)C(NC(C)=O)C(O)C1O (stereo unspecified),"activity change, negative = viability loss",[1],1.46% [at 9.23 µM]
same,outcome,[2],inactive [at 9.23 µM]
CCC(C)C1NC(=O)C2CCCN2C(=O)C(NC(C)=O)C(C)OC(=O)C(Cc2ccc(OC)cc2)N(C)C(=O)C2CCCN2C(=O)C(C(C)C)NC1=O (stereo unspecified) (Ac-TPIVP[NMeY](Me); ester 1-C; configuration not given here),Potency,[1],inactive
same,Potency,[2],inactive
CN1CCN(c2ccc(C(=O)Nc3n[nH]c4ccc(Cc5cc(F)cc(F)c5)cc34)c(NC3CCOCC3)c2)CC1,Potency,[1],3.25 µM (active) and 4.68 µM (active) and 6.51 µM (active)
same,Potency,[2],3.65 µM (active) and 4.17 µM (active) and 6.51 µM (active)
CCOC(=O)C(CCc1ccccc1)NC(C)C(=O)N1C(=O)N(C)CC1C(=O)O (stereo unspecified),Potency,[1],inactive
same,Potency,[2],inactive
C[C@@H]1O[C@@H](O[C@H]2[C@H](O)[C@@H](O[C@@H]3O[C@H](CO)[C@@H](O)[C@H](O[C@@H]4O[C@H](CO)[C@@H](O)[C@H](O)[C@H]4O)[C@H]3O)[C@H](O[C@H]3CC[C@@]4(C)C(=CC[C@@H]5C4CC[C@@]4(C)C5C[C@@H]5OC6(CC[C@@](C)(CO[C@@H]7O[C@H](CO)[C@@H](O)[C@H](O)[C@H]7O)O6)[C@@H](C)[C@@H]54)C3)O[C@@H]2CO)[C@H](O)[C@H](O)[C@H]1O (stereo partly specified),"activity change, negative = viability loss",[1],-19.9% [at 9.23 µM]
same,"activity change, negative = cell killing",[2],-26.3% [at 9.23 µM]
CN(C)c1ccc2c(c1)OC(N)=C(C#N)C2c1cccc(C(F)(F)F)c1 (stereo unspecified),Potency,[1],0.817 µM (active)
same,Potency,[2],916 nM (active)
C[C@@H]1O[C@@H](O[C@H]2[C@H](OC(=O)[C@]34CCC(C)(C)C[C@H]3C3=CCC5[C@@]6(C)C[C@H](O)[C@H](O[C@@H]7O[C@H](CO)[C@@H](O)[C@H](O)[C@H]7O)[C@@](C)(CO)C6[C@H](O)C[C@@]5(C)[C@]3(C)CC4)OC[C@H](O)[C@@H]2O)[C@H](O)[C@H](O)[C@H]1O[C@@H]1OC[C@@H](O)[C@H](O[C@@H]2OC[C@](O)(CO)[C@H]2O)[C@H]1O (stereo partly specified),"activity change, negative = viability loss",[1],-10.4% [at 9.23 µM]
same,"activity change, negative = cell killing",[2],-13.7% [at 9.23 µM]
C=C(C(=O)O)C1CCC2(C)CCCC(C)(O)C2C1 (stereo unspecified),Potency,[1],inactive
same,Potency,[2],inactive
C/C1=C\[C@H]2OC(=O)[C@@H](C)[C@@H]2CC/C(C(=O)O)=C/CC1,Potency,[1],inactive
same,Potency,[2],inactive
COc1ccc(-c2c(-c3cc(C(=O)O)ccn3)ncn2C)cc1,Potency,[1],inactive
same,Potency,[2],inactive
CC(=O)c1ccc(O[C@@H]2O[C@H](CO)[C@@H](O)[C@H](O)[C@H]2O)cc1,Potency,[1],inactive
same,Potency,[2],inactive
CC(=O)C12OC(C)(C)OC1CC1C3CCC4=CC(=O)C=CC4(C)C3(F)C(O)CC12C (stereo unspecified),Potency,[1],inactive
same,Potency,[2],6.5 nM (active)
CC(C)=CCC[C@](C)(O)[C@H]1CC[C@]2(C)[C@@H]1[C@H](O)CC1[C@@]3(C)CC[C@H](O)C(C)(C)[C@@H]3[C@@H](O[C@@H]3O[C@H](CO)[C@@H](O)[C@H](O)[C@H]3O[C@@H]3O[C@H](CO)[C@@H](O)[C@H](O)[C@H]3O)C[C@]12C (stereo partly specified),Potency,[1],inactive
same,Potency,[2],inactive
C[C@@H]1C(=O)O[C@H]2[C@@H](O)C34[C@H]5C[C@@H](C(C)(C)C)C36[C@@H](OC(=O)[C@@H]6O)O[C@@]4(C(=O)O5)[C@@]12O (stereo partly specified),Potency,[1],inactive
same,Potency,[2],inactive
Nc1ccc(/C=C/C(=O)NCc2cc3cc(-c4ccc(C(=O)N5CCC(F)(F)CC5)cc4)cc(-c4ccc(F)cc4)c3o2)cn1,Potency,[1],235 nM (active) and 231 nM (active)
same,Potency,[2],332 nM (active) and 206 nM (active)
C[C@H](O)[C@H](O)/C=C/c1cccc(O)c1CO,Potency,[1],inactive
same,Potency,[2],inactive
COCCN1CCN(Cc2ccc(-c3n[nH]c4c3C(=O)c3c(NC(=O)NN5CCOCC5)cccc3-4)cc2)CC1,Potency,[1],45.9 nM (active) and 59 nM (active)
same,Potency,[2],36.5 nM (active) and 52.5 nM (active)
CC1(C)CC[C@]2(C(=O)O[C@@H]3O[C@H](CO[C@@H]4O[C@H](CO)[C@@H](O)[C@H](O)[C@H]4O[C@@H]4O[C@H](CO)[C@H](O)[C@H](O)[C@H]4O)[C@@H](O)[C@H](O[C@@H]4O[C@H](CO)[C@@H](O)[C@H](O)[C@H]4O)[C@H]3O)CC[C@]3(C)C(=CCC4[C@@]5(C)CC[C@H](O[C@@H]6OC[C@@H](O)[C@H](O)[C@H]6O)[C@@](C)(C(=O)O)C5CC[C@]43C)[C@@H]2C1 (stereo partly specified),"activity change, negative = viability loss",[1],-8.77% [at 9.23 µM]
same,"activity change, negative = cell killing",[2],-8.76% [at 9.23 µM]
CCC(O)C(C)C1CCC(C(C)C(=O)O)O1 (stereo unspecified),Potency,[1],inactive
same,Potency,[2],inactive
COC(=O)C12CCC(C)C(C)C1C1=CCC3C4(C)CCC(OC(C)=O)C(C)(C)C4CCC3(C)C1(C)CC2 (stereo unspecified),Potency,[1],inactive
same,Potency,[2],inactive

# Source: PubChem BioAssay (NCATS)
